For 17 compounds, growth inhibition results are on record in PubChem BioAssay (NCI).

“And” between values parts separate entries of the source, which are not always exact repeats. Equal entries are not always repeated. Compounds without any hit were thinned out: in the full panel of roughly 79,000, 15% have a hit. Some compounds were tested as several samples or in several runs, with calls that do not always agree. The source made the active and inactive calls. Cut-off read from the data, not from the text of the source: active = growth inhibition above about 70%; inactive = the rest.

The nature of experiment [1]: NCI Yeast Anticancer Drug Screen. Data for the rad50 strain (AID 155).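 Note: 0% = growth of vehicle-only cultures of the same strain.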 The note with it: S. cerevisiae rad50 strain growth inhibition; at 50.0 µM; stronger effect = higher value. A digest of the protocol: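 Growth of the mutant yeast was measured after compound exposure and referenced to vehicle-treated cultures.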
The nature of experiment [2]: NCI Yeast Anticancer Drug Screen. Data for the mec2-1 strain (AID 157). The note with it: S. cerevisiae mec2-1 strain, at 50.0 µM, stronger effect = higher value. A digest of the protocol:
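Readout is yeast growth inhibition, normalised to vehicle-treated controls, in the mec2-1 strain exposed to compound.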

A short description of experiment [3]: NCI Yeast Anticancer Drug Screen. Data for the sgs1 mgt1 strain (AID 161).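 Note: 0% = growth of cultures given vehicle only.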 The note with it: S. cerevisiae sgs1 mgt1 strain, at 50.0 µM, stronger effect = higher value. Summed up: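 Growth of a repair-deficient yeast mutant was monitored after compound treatment and expressed as inhibition relative to vehicle-treated cultures.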
Experiment [4] is described as follows: NCI Yeast Anticancer Drug Screen. Data for the cln2 rad14 strain (AID 165).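 Note: 0% = growth equal to vehicle treated cultures.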 Particulars: S. cerevisiae cln2 rad14 strain, at 50.0 µM, stronger effect = higher value. A digest of the protocol: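 Relative to vehicle controls, growth inhibition of compound-treated cln2 rad14 yeast was recorded.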
A short description of experiment [5]: NCI Yeast Anticancer Drug Screen. Data for the bub3 strain (AID 167). Particulars: S. cerevisiae bub3 mutant strain, at 50.0 µM, stronger effect = higher value. A digest of the protocol:
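Whole-cell yeast assay. The mutant strain was incubated with compounds, and growth inhibition was determined by comparison with vehicle-treated cells.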

The nature of experiment [6]: NCI Yeast Anticancer Drug Screen. Data for the mlh1 rad18 strain (AID 175). Particulars: S. cerevisiae mlh1 rad18 strain growth inhibition; at 50.0 µM; stronger effect = higher value. A digest of the protocol: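 Test agents were incubated with a yeast strain of defined genotype (DNA damage repair defect). Inhibition of growth was derived by comparison with vehicle-exposed cultures.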

On to `CC(=O)OC1CC2CCC1(C)C2(C)C` (configuration not stated), for which the growth inhibition was 34.9% (inactive) and 30.8% (inactive) and -12.2% (inactive) in experiment [1]; 26.9% (inactive) and 26.1% (inactive) and -20.2% (inactive) in experiment [2]; 25.8% (inactive) and -34.8% (inactive) and -3.7% (inactive) in experiment [3]; 19.9% (inactive) and 18.3% (inactive) and 5.2% (inactive) in experiment [4]; 29.5% (inactive) and -30.4% (inactive) and 3.55% (inactive) in experiment [5]; 4.85% (inactive) and -78.1% (inactive) and -14.2% (inactive) in experiment [6].

With `Cc1c(C)[n+](=O)c2ccccc2n1[O-]`, the growth inhibition was 15.9% (inactive) and 7.2% (inactive) in experiment [1]; -19.1% (inactive) and -4% (inactive) in experiment [2]; -7.6% (inactive) and 3.5% (inactive) in experiment [3]; -20.6% (inactive) and -2.05% (inactive) in experiment [4]; -18.1% (inactive) and -3.6% (inactive) in experiment [5]; 5.4% (inactive) and 5.85% (inactive) in experiment [6].

With `CCOC(=O)CNC(=O)C(Cc1ccccc1)NC(=O)c1ccccc1N` (configuration not stated), the growth inhibition is 14% (inactive) and 12.7% (inactive) in experiment [1]; -1.7% (inactive) and -2.6% (inactive) in experiment [2]; -0.1% (inactive) and 9.95% (inactive) in experiment [3]; -5.4% (inactive) and -6.3% (inactive) in experiment [4]; 8.7% (inactive) and 4.45% (inactive) in experiment [5]; 7.25% (inactive) and 4.15% (inactive) in experiment [6].

`COc1ccc2c(=O)c(C)c(-c3ccccc3)oc2c1CN(C)C`: the growth inhibition in experiment [1] was 5.85% (inactive) and -33.4% (inactive); in experiment [2], -40.1% (inactive) and -38.5% (inactive); in experiment [3], 10.3% (inactive) and -26.6% (inactive); in experiment [4], 9.8% (inactive) and -0.05% (inactive); in experiment [5], -22.6% (inactive) and -24.3% (inactive); in experiment [6], 2% (inactive) and -28.3% (inactive).

In the case of `CC(=O)Nc1cccc(N)c1`, the growth inhibition in experiment [1] was 8.05% (inactive) and 12.3% (inactive); in experiment [2], -12% (inactive) and 6.65% (inactive); in experiment [3], 0.35% (inactive) and -3.95% (inactive); in experiment [4] it was 5.4% (inactive) and -40.4% (inactive); in experiment [5], 5.1% (inactive) and 0.7% (inactive); in experiment [6] it was 9.6% (inactive) and -1.3% (inactive).

As to `O=C(O)C1C2OC(C(Br)C2Br)C1C(=O)O` (configuration not stated), the growth inhibition in experiment [1] was -12.3% (inactive) and -7.9% (inactive); in experiment [2], 15.1% (inactive) and -12.1% (inactive); in experiment [3], -2.45% (inactive) and -26.4% (inactive); in experiment [4] it was 71.8% (active) and 12.1% (inactive); in experiment [5] it was 94.5% (active) and -11.8% (inactive); in experiment [6] it was 13.9% (inactive) and -0.15% (inactive).

Take `C1OC2COCOC2C2OCOCC2O1` (configuration not stated): the growth inhibition is -22.8% (inactive) and -3% (inactive) in experiment [1]; -17.2% (inactive) and -9.95% (inactive) in experiment [2]; -17.4% (inactive) and -7.85% (inactive) in experiment [3]; -33.5% (inactive) and -14.5% (inactive) in experiment [4]; -13.3% (inactive) and 0.85% (inactive) in experiment [5]; -4.45% (inactive) and -4.65% (inactive) in experiment [6].

Take `CC1C2C=CC(C2)C1C(=O)O` (configuration not stated): the growth inhibition is 5.15% (inactive) and 13.9% (inactive) in experiment [1]; 28.8% (inactive) and 5.1% (inactive) in experiment [2]; -0.05% (inactive) and 5.85% (inactive) in experiment [3]; -42% (inactive) and 9.65% (inactive) in experiment [4]; 7.8% (inactive) and -1.95% (inactive) in experiment [5]; 7.1% (inactive) and 11.2% (inactive) in experiment [6].

For the compound `NC1CCC(N)CC1` (configuration not stated), the growth inhibition in experiment [1] is 7.75% (inactive) and 9.05% (inactive); in experiment [2], 10% (inactive) and -5.85% (inactive); in experiment [3] it was 0.2% (inactive) and 0.75% (inactive); in experiment [4], -11.8% (inactive) and -16.1% (inactive); in experiment [5] it was 8.65% (inactive) and 10.4% (inactive); in experiment [6] it was -6.35% (inactive) and 1.4% (inactive).

In the case of `Cc1ccc(N(O)C(C)(C)C)cc1`, the growth inhibition in experiment [1] was -16.4% (inactive) and -2.35% (inactive); in experiment [2] it was -17.9% (inactive) and 7.6% (inactive); in experiment [3], -4.3% (inactive) and 3.05% (inactive); in experiment [4] it was -3.85% (inactive) and -1.2% (inactive); in experiment [5] it was -23.9% (inactive) and 13.8% (inactive); in experiment [6], 9.15% (inactive) and -11.9% (inactive).

On to `NC1CCCCCCC1`, for which the growth inhibition is 4.85% (inactive) and 5.55% (inactive) in experiment [1]; -4.95% (inactive) and 2.2% (inactive) in experiment [2]; 0.75% (inactive) and 3.8% (inactive) in experiment [3]; -4.2% (inactive) and 1% (inactive) in experiment [4]; 9.85% (inactive) and 3.6% (inactive) in experiment [5]; 0.55% (inactive) and 2.7% (inactive) in experiment [6].

With `CCC(C)C(N)C(=O)O` (configuration not stated), the growth inhibition in experiment [1] was -39.2% (inactive) and 2.9% (inactive); in experiment [2], -31.7% (inactive) and -21.1% (inactive); in experiment [3] it was -17.4% (inactive) and -2.15% (inactive); in experiment [4] it was -29.3% (inactive) and 5.4% (inactive); in experiment [5], -14.1% (inactive) and 4.05% (inactive); in experiment [6], -28.9% (inactive) and 5.5% (inactive).

In the case of `NCCC(=O)c1ccccc1`, the growth inhibition in experiment [1] was -8.25% (inactive) and 0.05% (inactive); in experiment [2] it was -4.2% (inactive) and 6.2% (inactive); in experiment [3] it was -14.6% (inactive) and -1.4% (inactive); in experiment [4] it was -17.4% (inactive) and 7.65% (inactive); in experiment [5] it was -19.5% (inactive) and 7.95% (inactive); in experiment [6], -2.7% (inactive) and 25.3% (inactive).

As to `CCCCCCCCCCCCc1ccccc1`, the growth inhibition in experiment [1] was 2.15% (inactive) and 17.9% (inactive); in experiment [2], 4.1% (inactive) and 11.4% (inactive); in experiment [3], -4.15% (inactive) and 2.6% (inactive); in experiment [4], 5.25% (inactive) and -55.8% (inactive); in experiment [5], 18.2% (inactive) and -19.8% (inactive); in experiment [6], 16.1% (inactive) and -0.6% (inactive).

For `CC(=O)OCC1OC(n2c(N)c(C#N)c(C)c(C#N)c2=S)C(OC(C)=O)C(OC(C)=O)C1OC(C)=O` (configuration not stated), the growth inhibition in experiment [1] was -25.4% (inactive) and -28% (inactive); in experiment [2], -13% (inactive) and -5.75% (inactive); in experiment [3] it was -7.1% (inactive) and -10.7% (inactive); in experiment [4] it was -30.7% (inactive) and -44.5% (inactive); in experiment [5], 3.55% (inactive) and -1.5% (inactive); in experiment [6], -1.85% (inactive) and -27.7% (inactive).

Turning to `CCCCCCC1OCC(CC)C(CCC)O1` (configuration not stated), the growth inhibition is 24.4% (inactive) and 2% (inactive) in experiment [1]; 23.6% (inactive) and 6.9% (inactive) in experiment [2]; 17.1% (inactive) and -6.05% (inactive) in experiment [3]; -12.2% (inactive) and -9.7% (inactive) in experiment [4]; 17.2% (inactive) and 15.2% (inactive) in experiment [5]; 30.4% (inactive) and -9.4% (inactive) in experiment [6].

Take `Cc1cc(C#N)c(=S)n(C2OC(CO)C(O)C(O)C2O)c1C` (configuration not stated): the growth inhibition in experiment [1] is 7.4% (inactive) and 11.9% (inactive); in experiment [2], 9.25% (inactive) and 8.65% (inactive); in experiment [3], 14.2% (inactive) and 15.2% (inactive); in experiment [4], 7.25% (inactive) and -0.4% (inactive); in experiment [5], 7.8% (inactive) and 7.75% (inactive); in experiment [6], 24.6% (inactive) and 22.6% (inactive).
